G9a inh = blocks human histone lysine methyltransferase G9a | G9a H3K9 monomethylation, AlphaScreen, 2 h | Potency, µM (highest dose often 102 µM), for the others: at the highest dose activity, negative = inhibition, usual class: inhibitors | 8.8% of 350,000 active; further: on the % scale 0 is the no-effect control and ±100 the full control effect; nearly all actives have a fitted effect of over 75% in size
Target sequence (Q96KQ7 913-1193 limits assumed): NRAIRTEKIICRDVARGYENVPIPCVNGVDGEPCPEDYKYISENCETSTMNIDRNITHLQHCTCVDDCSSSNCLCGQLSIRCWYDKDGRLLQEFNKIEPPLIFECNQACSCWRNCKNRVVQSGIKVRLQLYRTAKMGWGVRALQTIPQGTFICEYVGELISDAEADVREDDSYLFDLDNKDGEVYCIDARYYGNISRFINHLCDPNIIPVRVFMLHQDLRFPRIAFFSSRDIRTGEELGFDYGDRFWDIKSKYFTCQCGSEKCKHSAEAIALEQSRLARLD
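Step 1: enzyme (final 20 nM) with compound, 15 min RT. Step 2: substrate peptide 500 nM and SAM 20 uM, 2 h RT. Step 3: anti-H3K9me1 antibody and AlphaScreen beads, 10 min, then plate read.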
L3MBTL1 inh = inhibitors of human L3MBTL1 | AlphaScreen L3MBTL1–H3K9me1 peptide binding | Potency, µM (highest dose often 57.1 µM), without a hit: at the highest dose activity, negative = inhibition, actives largely listed as inhibitors | 0.66% of 230,000 active | Q9Y468; further: on the % scale 0 is the no-effect control and ±100 the full control effect; nearly all actives have a fitted effect of over 60% in size
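L3MBTL1 (50 nM) pre-complexed 30 min with biotinylated H3(1-15)K9me1 peptide (75 nM), then compounds added for 30 min at room temperature; AlphaScreen streptavidin donor/nickel chelate acceptor beads (10 ug/mL final) read after 30 min dark incubation.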
BAZ2B inh = inhibitors of human BAZ2B bromodomain | Q9UIF8 | AlphaScreen BAZ2B-H3K14Ac peptide displacement | Potency, µM (series often up to 114 µM), without a hit: at the top dose activity change, negative = inhibition, most hits filed as inhibitors | 4.4% of 360,000 active | AID 504333; further: on the % scale 0 is the no-effect control and ±100 the full control effect; nearly all actives have a fitted effect of over 60% in size
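Compounds, titrated to a top concentration of 110 uM, were incubated 30 min at room temperature with preformed BAZ2B/acetyl-K14 H3 peptide complex (50 nM each). Proximity signal was measured by AlphaScreen after 20 min with beads.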
JMJD2A Tudor = JMJD2A Tudor domain (human) inhibition | O75164 | AlphaScreen JMJD2A-Tudor / H3K4me3 peptide binding | Potency, µM (doses to about 114 µM), for inactives: at the highest dose activity change, negative = inhibition, most hits filed as inhibitors | 4.4% of 390,000 active | AID 504339; further: on the % scale 0 is the no-effect control and ±100 the full control effect; nearly all actives have a fitted effect of over 50% in size
HP1b binding inh = inhibitors of HP1-beta chromodomain binding to methylated histone tails; AlphaScreen HP1-beta / biotin-H3K9me3 peptide binding; Potency, µM (top dose mostly 114 µM), without a hit: at the highest dose activity change, negative = inhibition, most hits filed as inhibitors; 0.56% of 390,000 active; further: nearly all actives have a fitted effect of over 70% in size
Target sequence (P83916 whole entry, looked up): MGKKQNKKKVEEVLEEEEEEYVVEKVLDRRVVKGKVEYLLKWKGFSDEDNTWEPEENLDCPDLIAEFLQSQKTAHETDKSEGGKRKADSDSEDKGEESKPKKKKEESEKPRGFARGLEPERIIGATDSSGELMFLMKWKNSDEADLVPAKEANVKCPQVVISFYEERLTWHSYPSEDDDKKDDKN
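Compound inhibition of the preformed complex between 50 nM HP1-beta and 50 nM biotinylated H3K9me3 peptide was read by AlphaScreen. Buffer was PBS pH 7.4 with 0.01% Tween-20. Incubations ran 30 min at room temperature, with 10 ug/mL donor/acceptor beads.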
Numbers without * were called inactive; ? = inconclusive; . = no result shown; [ ] = dose if it differs, or a comment. Shown are actives, neighbours in structure and some others; about 11% of the full set was active somewhere. The call rests on the fitted dose curve; in most records, active means well fitted inhibition curve with a large enough effect; inconclusive means small, poorly fitted or top-dose-only effect; inactive means no such curve, though single readings can be large or run the other way. Potency means the concentration at half of the fitted maximal effect.

SMILES | G9a inh | L3MBTL1 inh | BAZ2B inh | JMJD2A Tudor | HP1b binding inh
CCN(CC)CCCNC(=O)c1ccc2c(c1)N(Cc1c(F)cccc1Cl)C(=O)c1ccccc1S2 | ? | . | . | -31.0% | 8.2%
Cc1ccc(C)c(-c2cc(C(=O)NC3CC3)c3ccccc3n2)c1 | 44.7µM* | . | -25.2% | -23.7% | 20.5%
CCCCOc1ccc(C(=O)Nc2ccc3c(c2)CCCN3S(=O)(=O)c2ccc(C)cc2)cc1 | -5.1%[59 µM] | . | -14.4% | -8.9% | 15.9%
CC(CC(=O)N(CCC1=CCCCC1)c1c(N)n(Cc2ccccc2)c(=O)[nH]c1=O)c1ccccc1 (stereo unspecified) | ? | 1.3% | 8.1% | -25.5% | -4.9%
CC(=O)c1cc(-c2ccc(F)cc2)n(CCC(=O)Nc2nc3ccc(C)cc3s2)c1C | -31.2%[59 µM] | . | -0.4% | -6.7% | 48.8%
O=C(OCC(=O)C12CC3CC(CC(C3)C1)C2)c1ccc(O)cc1 | . | -5.0% | . | -24.8% | 14.5%
Cc1ccccc1Cn1c(=O)n(CCCC(=O)NCc2ccco2)c(=O)c2sccc21 | 19.6% | . | 5.0% | -19.7% | 4.4%
O=C(CCN1C(=O)c2cccc([N+](=O)[O-])c2C1=O)Nc1nccs1 | 39.8µM* | -25.9% | -7.7% | -22.3% | 11.2%
CCSc1nc2sc3c(c2c(=O)n1-c1ccccc1)CCN(C)C3 | 79.4µM* | -6.5% | -35.3% | -23.6% | 14.7%
CCCC[C@]12Cc3ccccc3C(O1)c1c(cc(-c3ccccc3)oc1=O)O2 | -8.6%[2.33 µM] | . | ? | . | .
COc1cc(OC)cc(OCC(O)Cn2ccnc2)c1 (stereo unspecified) | 11.0% | 1.3% | 6.5% | -27.0% | 15.6%
S=c1[nH]c(-c2ccccc2)cn1/N=C/c1cccnc1 | 2.51µM* | . | -18.7% | 0.794µM* | 30.9%
COc1ccc(-n2c(-c3ccc(Br)cc3)n[nH]c2=S)cc1 | -27.8%[0.501 µM] | 1.0%[2.29 µM] | -36.6% | 31.6µM* | 44.0%
Cc1cccc(Nc2nc(NCc3ccco3)c3ccccc3n2)c1 | 17.8µM* | -2.5% | ? | ? | -9.6%
CCOC(=O)c1cnc(-n2nc(C)cc2C)[nH]c1=O | -4.3% | 5.0% | 39.8µM* | -17.6%[11.4 µM] | 36.2%
CCOC(=O)CSC1=C(C#N)C(=O)NC(c2ccc(OC)c(OC)c2)S1 (stereo unspecified) | ? | 11.2% | 50.1µM* | 39.8µM* | ?
O=C(c1cccs1)N1CCN(C2CCN(Cc3ccccc3)CC2)CC1 | 11.4%[12.7 µM] | 16.5%[11.4 µM] | -2.4% | 6.3% | 22.1%
CCOC(=O)c1cnc(-n2nc(C)cc2C)nc1N1CCOCC1 | 79.4µM* | 17.0% | 14.0% | -4.8% | 17.2%
CCOC(=O)C1=C(C)N(c2ccc(OC)cc2)C(=O)/C1=C\c1ccc(O)c(OCC)c1 | ? | -16.3% | 50.1µM* | 14.1µM* | ?
Cc1cc(N2CCC(C)CC2)nc2ccc(NC(=O)CCC(=O)N3CCN(c4ccccc4F)CC3)cc12 | -2.2%[59 µM] | . | -1.9% | 6.8% | 25.6%
COc1ccccc1C(=O)NC(=S)N1CCCc2ccccc21 | 10µM* | -18.1% | ? | ? | -10.6%
CCN1CCN(c2cc(C)c3cc(NC(=O)/C=C/c4cccc(Cl)c4)ccc3n2)CC1 | 11.2µM* | . | ? | 31.6µM* | -35.4%
O=C(c1c[nH]c(C(=O)C(Cl)(Cl)Cl)c1)c1c(F)cccc1F | -41.2% | . | -23.5% | 22.4µM* | 3.1%
CCCCNC(=O)N(C)c1nc2ccccc2s1 | 50.1µM* | 14.9% | -3.8% | 7.7% | 46.5%
COc1cccc(N2CCN(S(=O)(=O)c3cccc4nsnc34)CC2)c1 | 56.2µM* | . | -37.1% | -25.5% | 16.5%
SMILES | G9a inh | L3MBTL1 inh | BAZ2B inh | JMJD2A Tudor | HP1b binding inh
CCOC(=O)c1c(NC(C)=O)sc(/C(C)=N/Nc2ccc(C(=O)O)cc2)c1C | 31.6µM* | . | ? | -32.6% | -8.2%
CC(=O)N1CCN(c2ccc(Nc3ncnc4c3oc3ccccc34)cc2)CC1 | ? | -13.2% | ? | -27.1% | 2.9%
CCCC(=O)NC(c1ccco1)c1cc(Cl)c2cccnc2c1O (stereo unspecified) | 18.5%[59 µM] | . | 50.1µM* | -24.0% | 55.2%
CC(=O)NC(=O)Nc1sc(=S)n(C)c1C | ? | 3.1% | -3.3% | -13.6% | 14.6%
CCOC(=O)C1Nc2ccccc2C2C(O)C(O)CC12 (stereo unspecified) | . | . | . | 50.1µM* | -13.7%
O=C1CCCC(=NCc2ccco2)C1 | -6.9% | -2.1% | 8.9% | -10.4% | 15.1%
CCOC(=O)c1c(NC(=O)C(C)Sc2cn(CCNC(=O)c3ccc(OC)c(OC)c3)c3ccccc23)sc2c1CCC2 (stereo unspecified) | ? | . | -18.9% | ? | 24.4%
CC(/C=C/c1ccc(N(C)C)cc1)=N\N=C(/N)SC1CC(=O)N(c2ccc(C(=O)O)cc2)C1=O (stereo unspecified) | ? | -6.9% | 50.1µM* | 31.6µM* | ?
CC(C)c1ccc(/C=N/N2CCCCC2)cc1 | 10µM* | -10.6% | 31.6µM* | ? | 22.4µM*
COc1cc2[nH]c(=S)n(CCN3CCOCC3)c(=O)c2cc1OC | ? | -6.5% | ? | 31.6µM* | -0.5%
Cc1ccc(-c2csc(N3CCN(c4ccc5nc(-c6ccncc6)n(CCN6CCCCC6)c5c4)CC3)n2)cc1 | 35.5µM* | -28.6% | ? | 44.7µM* | ?
CCCN(C(=O)c1cc(CC)c(C)s1)c1c(N)n(Cc2ccccc2)c(=O)[nH]c1=O | 7.4%[0.501 µM] | -9.9% | 2.3% | -11.7% | -2.9%
CCc1c(C)sc2c1CCN(Cc1cccc(OC)c1)C2c1ccccc1 (stereo unspecified) | -3.6%[12.7 µM] | . | -36.0% | -33.1% | -6.0%
Cc1cccc(Nc2ncnc3c2cnn3C)c1C | 3.9%[59 µM] | . | -0.5% | -20.5% | 2.6%
COc1ccc(OC)c(-c2nc(CN3CCCCC3c3cccnc3)c(C)o2)c1 (stereo unspecified) | 1.2% | -11.2% | -22.9% | -17.9% | 14.6%
O=C(c1ccc2c(c1)N(Cc1ccc(Cl)cc1)C(=O)c1ccccc1S2(=O)=O)N1CCc2ccccc21 | -7.4%[59 µM] | . | -31.9% | -20.5% | 27.3%
COc1ccc(OC)c(NC(=O)Cn2ncc3c2-c2ccccc2OC3)c1 | 5.2%[59 µM] | . | -24.5% | -13.5% | 23.6%
Cc1ccc2c(c1)c1c(n2CC(O)CN2CCC(C)CC2)CCCC1 (stereo unspecified) | ? | ? | ? | 39.8µM* | -24.7%[57 µM]
CCOc1ccc(C(=O)Nc2ccc3nc(SCC(=O)N4CCc5ccccc54)sc3c2)cc1 | -4.4%[59 µM] | . | -12.3% | -17.5% | 21.2%
FC(F)Oc1ccc(C2N=C(c3ccccc3)NO2)cc1 (stereo unspecified) | -11.9% | . | -1.8% | -6.1% | 48.2%
COc1ccc(C(=O)CSc2nnc(-c3cnccn3)n2Cc2ccco2)cc1 | ? | -4.7% | ? | ? | 9.2%
Cc1cc(C)c(S(=O)(=O)Nc2ccc(Cl)cn2)c(C)c1 | -13.6% | -0.2% | -24.0% | -6.3% | 18.0%
Cc1nn(C)c(Oc2cccc(Cl)c2)c1C#N | 22.7% | -17.0% | 7.9% | 20µM* | 17.4%
CCOC(=O)c1[nH]c2ccc(OC)cc2c1NC(=O)OC | 8.7%[59 µM] | 3.3% | 0.3% | -9.3% | 29.6%
